Here are results for ten molecules from PubChem BioAssay (NCI).

Assay [1] can be described thus: NCI Yeast Anticancer Drug Screen. Data for the rad50 strain (AID 155).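 Further: 0% = growth of vehicle-only cultures of the same strain.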 Conditions: S. cerevisiae rad50 strain growth inhibition, stronger effect = higher value. In outline: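 Yeast carrying a defined DNA repair defect were exposed to test compounds, and growth was compared with vehicle-treated controls to give percent inhibition.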
Assay [2] in a line: NCI Yeast Anticancer Drug Screen. Data for the mec2-1 strain (AID 157). The note with it: S. cerevisiae mec2-1 strain, stronger effect = higher value. In a few lines: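 mec2-1 yeast strain, carrying an alteration in DNA damage repair or cell cycle control, was exposed to compounds; growth inhibition was measured relative to vehicle-treated controls.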
The nature of assay [3]: NCI Yeast Anticancer Drug Screen. Data for the sgs1 mgt1 strain (AID 161).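 Further: 0% = growth of cultures given vehicle only.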 The note with it: S. cerevisiae sgs1 mgt1 strain, stronger effect = higher value. In a few lines: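 This yeast growth screen uses a strain with defined DNA-repair lesions; compound-treated growth is compared with vehicle-treated growth.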
The nature of assay [4]: NCI Yeast Anticancer Drug Screen. Data for the cln2 rad14 strain (AID 165).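 Further: 0% = growth equal to vehicle treated cultures.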 Conditions: S. cerevisiae cln2 rad14 strain, stronger effect = higher value. In outline:
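Yeast carrying cln2 and rad14 alterations (cell cycle control and DNA damage repair) were exposed to compounds. Growth inhibition was measured against vehicle-treated controls.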

Assay [5] is described as follows: NCI Yeast Anticancer Drug Screen. Data for the bub3 strain (AID 167). Conditions: S. cerevisiae bub3 mutant strain, stronger effect = higher value. In a few lines:
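Compounds were applied to a genetically altered yeast strain carrying a cell-cycle control defect. Growth inhibition was scored against vehicle-treated controls.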

A short description of assay [6]: NCI Yeast Anticancer Drug Screen. Data for the mlh1 rad18 strain (AID 175). The note with it: S. cerevisiae mlh1 rad18 strain growth inhibition, stronger effect = higher value. In a few lines: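 Growth inhibition of the yeast strain was measured after compound exposure and expressed relative to vehicle-treated controls. The strain carries defined defects in DNA damage repair.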

The mark [7] stands for this setting: at 5.0 µM (retest, dose inferred, filed as 0.5).
Setting [8] is: at 50.0 µM (retest, dose inferred, filed as 5.0).

The panel holds about 79,000 compounds, 15% with a hit somewhere; the sample as a whole holds those more often. Unmarked numbers belong to inactive results. The source made the active and inactive calls. No stated cut-off is given here; in the data, active means growth inhibition above about 70%; inactive means the rest.

With `O=[N+]([O-])c1ccc(C(Br)c2ccc([N+](=O)[O-])cc2)cc1`, the growth inhibition was 42% in assay [1] (setting [7]); 97% (active) in assay [1] (setting [8]); 99.8% (active) in assay [1] (at 50.0 µM); 29% in assay [2] (setting [7]); 100% (active) in assay [2] (setting [8]); 99.8% (active) in assay [2] (at 50.0 µM). Moreover, the growth inhibition in assay [3] (setting [7]) is 65%; in assay [3] (setting [8]), 100% (active); in assay [3] (at 50.0 µM), 99.8% (active); in assay [4] (setting [7]), 22%; in assay [4] (setting [8]), 99% (active); in assay [4] (at 50.0 µM), 99.7% (active). The growth inhibition in assay [5] (setting [7]) is 15%; in assay [5] (setting [8]), 100% (active); in assay [5] (at 50.0 µM), 99.7% (active); in assay [6] (setting [7]) it was 54%; in assay [6] (setting [8]), 99% (active); in assay [6] (at 50.0 µM) it was 99.7% (active).
In the case of `CCOc1ccc(Nc2nc3c(s2)C(=O)c2ccccc2C3=O)cc1`, the growth inhibition is 78% (active) in assay [1] (setting [7]); 99% (active) in assay [1] (setting [8]); 90.7% (active) in assay [1] (at 50.0 µM); 99% (active) in assay [2] (setting [7]); 99% (active) in assay [2] (setting [8]); 92.1% (active) in assay [2] (at 50.0 µM). For the same molecule, the growth inhibition was 90% (active) in assay [3] (setting [7]); 99% (active) in assay [3] (setting [8]); 92.7% (active) in assay [3] (at 50.0 µM); 58% in assay [4] (setting [7]); 98% (active) in assay [4] (setting [8]); 90.8% (active) in assay [4] (at 50.0 µM). For the same molecule, the growth inhibition in assay [5] (setting [7]) was 98% (active); in assay [5] (setting [8]) it was 99% (active); in assay [5] (at 50.0 µM) it was 92.5% (active); in assay [6] (setting [7]), 89% (active); in assay [6] (setting [8]) it was 98% (active); in assay [6] (at 50.0 µM), 91.8% (active).
Take `C[n+]1ccccc1C[n+]1ccccc1`: the growth inhibition was 4% in assay [1] (setting [7]); 28% in assay [1] (setting [8]); 67.4% in assay [1] (at 50.0 µM); 5% in assay [2] (setting [7]); 17% in assay [2] (setting [8]); 36.1% in assay [2] (at 50.0 µM). The growth inhibition in assay [3] (setting [7]) is 1%; in assay [3] (setting [8]) it was 35%; in assay [3] (at 50.0 µM), 66.8%; in assay [4] (setting [7]), 6%; in assay [4] (setting [8]), 14%; in assay [4] (at 50.0 µM), -10.1%. For the same molecule, the growth inhibition was 2% in assay [5] (setting [7]); 20% in assay [5] (setting [8]); 26.2% in assay [5] (at 50.0 µM); 15% in assay [6] (setting [7]); 17% in assay [6] (setting [8]); 53.9% in assay [6] (at 50.0 µM).
Take `O=C/C=C/c1ccc([N+](=O)[O-])cc1`: the growth inhibition was 24% in assay [1] (setting [7]); 98% (active) in assay [1] (setting [8]); 80.4% (active) in assay [1] (at 50.0 µM); 49% in assay [2] (setting [7]); 100% (active) in assay [2] (setting [8]); 83.5% (active) in assay [2] (at 50.0 µM). In addition, the growth inhibition was 18% in assay [3] (setting [7]); 98% (active) in assay [3] (setting [8]); 95.5% (active) in assay [3] (at 50.0 µM); 8% in assay [4] (setting [7]); 98% (active) in assay [4] (setting [8]); 46.7% in assay [4] (at 50.0 µM). Also, the growth inhibition in assay [5] (setting [7]) was 17%; in assay [5] (setting [8]), 99% (active); in assay [5] (at 50.0 µM), 95.3% (active); in assay [6] (setting [7]), 72% (active); in assay [6] (setting [8]), 99% (active); in assay [6] (at 50.0 µM) it was 90.5% (active).
Turning to `CCc1oc2ccccc2c1C(=O)c1cc(Br)c(O)c(Br)c1`, the growth inhibition is 29% in assay [1] (setting [7]); 99% (active) in assay [1] (setting [8]); 99.2% (active) in assay [1] (at 50.0 µM); 11% in assay [2] (setting [7]); 100% (active) in assay [2] (setting [8]); 99.3% (active) in assay [2] (at 50.0 µM). The growth inhibition in assay [3] (setting [7]) is 8%; in assay [3] (setting [8]) it was 99% (active); in assay [3] (at 50.0 µM) it was 99.2% (active); in assay [4] (setting [7]) it was 8%; in assay [4] (setting [8]) it was 100% (active); in assay [4] (at 50.0 µM) it was 99% (active). Further, the growth inhibition in assay [5] (setting [7]) is 1%; in assay [5] (setting [8]), 99% (active); in assay [5] (at 50.0 µM), 99.3% (active); in assay [6] (setting [7]) it was 18%; in assay [6] (setting [8]), 99% (active); in assay [6] (at 50.0 µM) it was 99.2% (active).
Regarding `COC(=O)c1cc([N+](=O)[O-])cc([N+](=O)[O-])c1Cl`, the growth inhibition was 99% (active) in assay [1] (setting [7]); 99% (active) in assay [1] (setting [8]); 91.2% (active) in assay [1] (at 50.0 µM); 99% (active) in assay [2] (setting [7]); 99% (active) in assay [2] (setting [8]); 93.2% (active) in assay [2] (at 50.0 µM). Also, the growth inhibition in assay [3] (setting [7]) was 100% (active); in assay [3] (setting [8]), 99% (active); in assay [3] (at 50.0 µM), 93.7% (active); in assay [4] (setting [7]), 77% (active); in assay [4] (setting [8]), 99% (active); in assay [4] (at 50.0 µM), 92.4% (active). For the same molecule, the growth inhibition in assay [5] (setting [7]) was 99% (active); in assay [5] (setting [8]), 99% (active); in assay [5] (at 50.0 µM), 92.8% (active); in assay [6] (setting [7]), 100% (active); in assay [6] (setting [8]) it was 99% (active); in assay [6] (at 50.0 µM), 92.2% (active).
For the molecule `C(=N\Nc1ccc2ccccc2n1)/c1ccccn1`, the growth inhibition in assay [1] (setting [7]) was 49%; in assay [1] (setting [8]), 72% (active); in assay [1] (at 50.0 µM) it was 90.7% (active); in assay [2] (setting [7]) it was 30%; in assay [2] (setting [8]), 78% (active); in assay [2] (at 50.0 µM), 92.6% (active). The growth inhibition was 46% in assay [3] (setting [7]); 85% (active) in assay [3] (setting [8]); 93.1% (active) in assay [3] (at 50.0 µM); 31% in assay [4] (setting [7]); 63% in assay [4] (setting [8]); 90.7% (active) in assay [4] (at 50.0 µM). In addition, the growth inhibition in assay [5] (setting [7]) is 44%; in assay [5] (setting [8]) it was 81% (active); in assay [5] (at 50.0 µM) it was 92.3% (active); in assay [6] (setting [7]) it was 50%; in assay [6] (setting [8]) it was 87% (active); in assay [6] (at 50.0 µM) it was 92.1% (active).
For the molecule `O=C(Cc1nc2cc(Cl)c(Cl)cc2nc1CC(=O)c1ccccc1)c1ccccc1`, the growth inhibition was -7% in assay [1] (setting [7]); 93% (active) in assay [1] (setting [8]); 96.4% (active) in assay [1] (at 50.0 µM); -9% in assay [2] (setting [7]); 76% (active) in assay [2] (setting [8]); 96.8% (active) in assay [2] (at 50.0 µM). Moreover, the growth inhibition in assay [3] (setting [7]) is -9%; in assay [3] (setting [8]) it was 84% (active); in assay [3] (at 50.0 µM), 96.8% (active); in assay [4] (setting [7]), 7%; in assay [4] (setting [8]), 74% (active); in assay [4] (at 50.0 µM), 94.8% (active). Moreover, the growth inhibition in assay [5] (setting [7]) was -4%; in assay [5] (setting [8]) it was 90% (active); in assay [5] (at 50.0 µM), 96.5% (active); in assay [6] (setting [7]), -9%; in assay [6] (setting [8]), 93% (active); in assay [6] (at 50.0 µM) it was 96% (active).
As to `Cn1c(-c2ccccc2)c(/C=C/C2=[N+](C)c3ccccc3C2(C)C)c2ccccc21`, the growth inhibition in assay [1] (setting [7]) was 88% (active); in assay [1] (setting [8]) it was 99% (active); in assay [1] (at 50.0 µM), 99.6% (active); in assay [2] (setting [7]) it was 72% (active); in assay [2] (setting [8]), 99% (active); in assay [2] (at 50.0 µM), 99.6% (active). Also, the growth inhibition in assay [3] (setting [7]) is 96% (active); in assay [3] (setting [8]), 56%; in assay [3] (at 50.0 µM) it was 99.6% (active); in assay [4] (setting [7]), 59%; in assay [4] (setting [8]) it was 98% (active); in assay [4] (at 50.0 µM), 99% (active). Also, the growth inhibition in assay [5] (setting [7]) is 93% (active); in assay [5] (setting [8]), 100% (active); in assay [5] (at 50.0 µM), 99.5% (active); in assay [6] (setting [7]) it was 89% (active); in assay [6] (setting [8]) it was 99% (active); in assay [6] (at 50.0 µM), 99% (active).
Turning to `COc1cc(-c2ccc(-[n+]3nc(-c4ccc([N+](=O)[O-])cc4)nn3-c3ccc([N+](=O)[O-])cc3)c(OC)c2)ccc1-[n+]1nc(-c2ccc([N+](=O)[O-])cc2)nn1-c1ccc([N+](=O)[O-])cc1`, the growth inhibition in assay [1] (setting [7]) is 95% (active); in assay [1] (setting [8]) it was 94% (active); in assay [1] (at 50.0 µM), 89.5% (active); in assay [2] (setting [7]) it was 98% (active); in assay [2] (setting [8]), 98% (active); in assay [2] (at 50.0 µM), 91.4% (active). The growth inhibition in assay [3] (setting [7]) was 94% (active); in assay [3] (setting [8]) it was 96% (active); in assay [3] (at 50.0 µM), 90.2% (active); in assay [4] (setting [7]), 96% (active); in assay [4] (setting [8]) it was 97% (active); in assay [4] (at 50.0 µM) it was 88.5% (active). Further, the growth inhibition in assay [5] (setting [7]) is 97% (active); in assay [5] (setting [8]), 97% (active); in assay [5] (at 50.0 µM), 90.2% (active); in assay [6] (setting [7]), 97% (active); in assay [6] (setting [8]), 96% (active); in assay [6] (at 50.0 µM), 90% (active).
